From PubChem BioAssay
Results filed as inconclusive are left out. Activity calls are given as the source filed them.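 Rule for the calls, unless noted: active = normalized viability below 100% at a tested concentration; inactive = the rest.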

Assays:
[1] = growth inhibition of DIPG glioma cells, dose response, cell-based, SU-DIPG-XVII, MIPE5.0, CellTiter-Glo, qHTS (AID 1347060; cut-off not given, nearly all actives have AC50 up to about 26 µM;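 for AC50: cells exposed to compound for 48 hours before viability readout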); settings: SU-DIPG-XVII viability, CellTiter-Glo ATP luminescence
[2] = growth inhibition of DIPG glioma cells, dose response, cell-based, SU-DIPG-XIII, MIPE4.0, CellTiter-Glo, qHTS (AID 1347061; cut-off not given, nearly all actives have AC50 up to about 37 µM;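 note: cells exposed to compound for 48 hours before readout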); settings: SU-DIPG-XIII viability, CellTiter-Glo ATP luminescence
[3] = growth inhibition of DIPG glioma cells, dose response, cell-based, JHH-DIPG-1, MIPE4.0, CellTiter-Glo, qHTS (AID 1347062; cut-off not given, nearly all actives have AC50 up to about 27 µM;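 for AC50: cells exposed to compound for two days before readout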); settings: JHH-DIPG-1 viability, CellTiter-Glo ATP luminescence
[4] = growth inhibition of DIPG glioma cells, dose response, cell-based, SU-DIPG-IV, MIPE4.0, CellTiter-Glo, qHTS (AID 1347063; cut-off not given, nearly all actives have AC50 up to about 30 µM;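 note: compound exposure lasted 48 hours before the viability readout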); settings: SU-DIPG-IV viability, CellTiter-Glo ATP luminescence
[5] = growth inhibition of DIPG glioma cells, dose response, cell-based, SU-DIPG-XIII, MIPE5.0, CellTiter-Glo, qHTS (AID 1347064; cut-off not given, nearly all actives have AC50 up to about 23 µM;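 for AC50: cells exposed to compound for 48 hours before the viability read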); settings: SU-DIPG-XIII viability, CellTiter-Glo ATP luminescence
[6] = viability loss in pontine glioma line – cell-based, SU-DIPG-XXV, MIPE5.0, CellTiter-Glo, qHTS, dose response (AID 1347065; cut-off not given, nearly all actives have AC50 up to about 26 µM;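 note: cells exposed to compound for 48 hours before ATP readout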); settings: CellTiter-Glo ATP luminescence
[7] = SU-DIPG-VI glioma cell viability, MIPE4.0 library, CellTiter-Glo luminescence, qHTS (AID 1347066; cut-off not given, nearly all actives have AC50 up to about 30 µM;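 note: cells exposed to compound for 48 hours before readout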); settings: CellTiter-Glo ATP luminescence
[8] = JHH-DIPG-1 glioma cell viability, MIPE5.0 library, CellTiter-Glo luminescence, qHTS (AID 1347067; cut-off not given, nearly all actives have AC50 up to about 26 µM;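 note: cells exposed to compound for 48 hours before readout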); settings: JHH-DIPG-1 glioma viability, CellTiter-Glo ATP luminescence
[9] = SU-DIPG-XXV glioma cell viability, MIPE5.0 library, qHTS (AID 1347068; cut-off not given, nearly all actives have IC50 up to about 30 µM;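 for IC50: cells exposed to compound for 48 hours before viability readout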)
[10] = sensitizers of A549 cells to miR-34 induction, primary screen, imaging, A549 dox-inducible miR-34, nuclei and caspase counts (AID 1347080;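 active = compounds whose cell count with miR-34 switched on is under 0.7 times the count with it off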); settings: A549 miR-34 inducible, Hoechst nuclei count, 48 h
[11] = modifiers of HSF1 nuclear foci, imaging, Selleck Cancer Library (AID 1347162; in the data active = plate-normalised HSF1 focus index below about 0.46); settings: human cells, at 10 µM; SSMD: measured here: HSF1 foci SSMD mean; cell count: measured here: cell number; plate-normalised HSF1 focus index: stronger effect = lower value
[12] = survival rescue of mitochondrial mutant cells in low glucose, primary screen, MELAS cybrids, Rieske KO mouse fibroblasts, CellTiter-Glo (AID 1508586;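 active = mean z-score across replicates of 1.96 or higher in either the MELAS or the Rieske mutant cell line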;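 note: z relative to plate mean and SD of compound and empty wells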)
[13] = ovarian cancer cell viability with rucaparib, profiling panel, oncology-focused library, rucaparib conditional (AID 1508598); settings: patient-derived ovarian cancer cells, CellTiter-Glo viability, 144 h, stronger effect = lower value
[14] = stronger effect = lower value, cell number ratio, induced over uninduced
[15] = measured here: relative caspase fold change +Dox/-Dox
[16] = measured here: total cells with miR-34 induction, stronger effect = lower value
[17] = measured here: total cells without miR-34 induction
[18] = MELAS cybrid survival, CellTiter-Glo 48 h, stronger effect = higher value
[19] = Rieske KO mouse fibroblast survival, CellTiter-Glo 72 h

Cn1cc(-c2ccc3nnc(Sc4ccc5ncccc5c4)n3n2)cn1
0.75: z-score [12, 19]
7210: cell count [10, 16]
active: viability ([13]; at 0.000305 µM, OCI-P5x cells, with rucaparib 20 µM, 100% = cells with rucaparib alone) 97.6% | viability ([13]; at 0.000305 µM, OCI-P5x cells, without rucaparib) 94.3% | viability ([13]; at 0.00122 µM, OCI-P5x cells, without rucaparib) 98.6% | viability ([13]; at 5 µM, OCI-P5x cells, with rucaparib 20 µM, 100% = cells with rucaparib alone) 91.5%
7530: cell count [11]
inactive: outcome [1] | outcome [2] | outcome [3] | outcome [4] | outcome [5] | outcome [6] | outcome [7] | outcome [8] | outcome [9] | fold change [10, 14] 0.884 | plate-normalised HSF1 focus index [11] 1.11 | z-score [12, 18] -0.396 | viability ([13]; at 0.000305 µM, OCI-C5x cells, with rucaparib 10 µM, 100% = cells with rucaparib alone) 127% | viability ([13]; at 0.000305 µM, OCI-C5x cells, without rucaparib) 127% | viability ([13]; at 0.00122 µM, OCI-C5x cells, with rucaparib 10 µM, 100% = cells with rucaparib alone) 135% | viability ([13]; at 0.00122 µM, OCI-C5x cells, without rucaparib) 125% | viability ([13]; at 0.00122 µM, OCI-P5x cells, with rucaparib 20 µM, 100% = cells with rucaparib alone) 111% | viability ([13]; at 0.00488 µM, OCI-C5x cells, with rucaparib 10 µM, 100% = cells with rucaparib alone) 132% | viability ([13]; at 0.00488 µM, OCI-C5x cells, without rucaparib) 125% | viability ([13]; at 0.00488 µM, OCI-P5x cells, with rucaparib 20 µM, 100% = cells with rucaparib alone) 112% | viability ([13]; at 0.00488 µM, OCI-P5x cells, without rucaparib) 102% | viability ([13]; at 0.0195 µM, OCI-C5x cells, with rucaparib 10 µM, 100% = cells with rucaparib alone) 126% | viability ([13]; at 0.0195 µM, OCI-C5x cells, without rucaparib) 122% | viability ([13]; at 0.0195 µM, OCI-P5x cells, with rucaparib 20 µM, 100% = cells with rucaparib alone) 110% | viability ([13]; at 0.0195 µM, OCI-P5x cells, without rucaparib) 103% | viability ([13]; at 0.0781 µM, OCI-C5x cells, with rucaparib 10 µM, 100% = cells with rucaparib alone) 120% | viability ([13]; at 0.0781 µM, OCI-C5x cells, without rucaparib) 124% | viability ([13]; at 0.0781 µM, OCI-P5x cells, with rucaparib 20 µM, 100% = cells with rucaparib alone) 103% | viability ([13]; at 0.0781 µM, OCI-P5x cells, without rucaparib) 110% | viability ([13]; at 0.313 µM, OCI-C5x cells, with rucaparib 10 µM, 100% = cells with rucaparib alone) 126% | viability ([13]; at 0.313 µM, OCI-C5x cells, without rucaparib) 123% | viability ([13]; at 0.313 µM, OCI-P5x cells, with rucaparib 20 µM, 100% = cells with rucaparib alone) 107% | viability ([13]; at 0.313 µM, OCI-P5x cells, without rucaparib) 106% | viability ([13]; at 1.25 µM, OCI-C5x cells, with rucaparib 10 µM, 100% = cells with rucaparib alone) 131% | viability ([13]; at 1.25 µM, OCI-C5x cells, without rucaparib) 124% | viability ([13]; at 1.25 µM, OCI-P5x cells, with rucaparib 20 µM, 100% = cells with rucaparib alone) 105% | viability ([13]; at 1.25 µM, OCI-P5x cells, without rucaparib) 104% | viability ([13]; at 5 µM, OCI-C5x cells, with rucaparib 10 µM, 100% = cells with rucaparib alone) 157% | viability ([13]; at 5 µM, OCI-C5x cells, without rucaparib) 114% | viability ([13]; at 5 µM, OCI-P5x cells, without rucaparib) 100%
1.79: SSMD [11]
8160: cell count [10, 17]
0.78: fold change [10, 15]

O=C(NCc1ccccc1)c1csc(Nc2ccncn2)n1
active: AC50 [1] 18.6 µM | AC50 [2] 20.9 µM | AC50 [3] 4.18 µM | AC50 [4] 9.35 µM | AC50 [5] 14.8 µM | AC50 [6] 16.6 µM | AC50 [7] 16.6 µM | AC50 [8] 16.6 µM | IC50 [9] 23.5 µM
0.977: fold change [10, 15]
4990: cell count [10, 16]
inactive: fold change [10, 14] 0.918 | z-score [12, 18] -0.235
5440: cell count [10, 17]
-0.0999: z-score [12, 19]

CC[C@H](CC[C@@H](C)[C@H]1CC[C@H]2[C@@H]3CC=C4C[C@@H](O)CC[C@]4(C)[C@H]3CC[C@]12C)C(C)C
inactive: outcome [1] | outcome [2] | outcome [3] | outcome [4] | outcome [5] | outcome [6] | outcome [7] | outcome [8] | outcome [9] | fold change [10, 14] 0.94
9330: cell count [10, 17]
0.534: fold change [10, 15]
8770: cell count [10, 16]
